Data taken from PubChem BioAssay (Tox21).
Inconclusive results are not listed. Where a call stands in place of a potency, no number is given. The source made the active and inactive calls. Calls follow the shape of the dose curve; as a rule, active = well fitted cell-killing curve with a large enough effect in the repeat runs; inconclusive = weak or mixed curves, or effect the other way; inactive = no such curve, though single readings can be large or run the other way.

assay: qHTS assay to identify small molecule antagonists of the progesterone receptor (PR) signaling pathway - cell viability counter screen (AID 1346798); details: PR-UAS-bla HEK293T viability, CellTiter-Glo luminescence, 16 h; series mostly up to 92.4 µM; also: nearly all actives have a fitted effect of over 50% in size
From the text: National Center for Advancing Translational Sciences [NCATS]
NIH Chemical Genomics Center [NCGC]
U.S. Environmental Protection Agency [EPA]
National Institutes of Environmental Health Sciences [NIEHS]
National Toxicology Program [NTP]
U.S. Food and Drug Administration [FDA]
Progesterone receptor (PR), a nuclear hormone receptor, plays an important role in development, metabolic homeostasis and reproduction. It is activated by the steroid hormone progesterone. Endocrine disrupting chemicals (EDCs) and their interactions with steroid hormone receptors like PR causes disruption of normal endocrine function. To identify the compounds that inhibit PR signaling, a PR-UAS-bla GripTite cell line i.e. PR-UAS-bla HEK293T (Invitrogen, Carlsbad, CA, USA) containing a beta-lactamase reporter gene under the control of an UAS response element was used to screen Tox21 10K compound library. The cytotoxicity of the Tox21 compound library against the PR-bla cell line was tested in parallel by measuring the cell viability using CellTiter-Glo assay in the same wells.
Tox21 Assay Protocol Summary:
PR-UAS-bla HEK293T cells were dispensed at 3,000 cells/4 uL of assay medium containing 2% charcoal stripped FBS per well into black wall/clear-bottom 1536-well plates using a Multidrop Combi (ThermoFisher Scientific, Waltham, MA) dispenser. After the assay plates were incubated at a 37C and 5% CO2 for 4 hr, 23 nL of compounds dissolved in DMSO, positive controls or DMSO only was transferred to the assay plate by a Pintool station (Kalypsys, San Diego, CA), followed by addition of 1 uL of R5020 in assay medium using a Flying Reagent Dispenser (FRD, Aurora Discovery, San Diego, CA). The plates were incubated at 37C and 5% CO2 for 16 hr. Then 1 uL of LiveBLAzer B/G FRET substrate was added using a Flying Reagent Dispenser, the plates were incubated at room temperature for 2 hours, and fluorescence intensity was measured by an Envision plate reader (PerkinElmer, Shelton, CT). For cell viability readout that measures cytotoxicity, 4 uL/well of CellTiter-Glo reagent was added into the assay plates using a FRD. After 30 min incubation at room temperature, the luminescence intensity in the plates was measured using a ViewLux (PerkinElmer) plate reader.

SMILES	Potency	activity change, negative = cytotoxicity
CC(C)(CO)[C@@H](O)C(=O)NCCCO	inactive	–
CC(=O)/C=C/c1ccco1	inactive	–
NC(=O)C1(N2CCCCC2)CCN(CCCC(=O)c2ccc(F)cc2)CC1	inactive	–
Nc1cc(Cl)cc(S(=O)(=O)O)c1O	inactive	–
Nc1ccnc(=O)[nH]1	inactive	–
C[C@@H]1C[C@H]2[C@@H]3C[C@H](F)C4=CC(=O)C=C[C@]4(C)[C@@]3(F)[C@@H](O)C[C@]2(C)[C@@]1(O)C(=O)CO	inactive	–
CCN(CC)C(=O)C1CN2CCc3cc(OC)c(OC)cc3C2CC1OC(C)=O (stereo not given)	inactive	–
C=C[Si](C)(C)O[Si](C)(C)C=C	inactive	–
C[C@H](CCC(=O)O)[C@H]1CC[C@H]2[C@@H]3[C@H](O)C[C@@H]4C[C@H](O)CC[C@]4(C)[C@H]3C[C@H](O)[C@]12C	inactive	–
C=CCOCC(O)CCl (stereo not given)	inactive	–
O=C(O)/C=C/c1ccccc1	inactive	–
Cc1ccccc1C	inactive	–
CCCC(C)CC (stereo not given)	inactive	–
CC(CC(=O)O)CC(C)(C)C (stereo not given)	inactive	–
CCC(C)(CCC(C)C)C(=O)[O-].CCC(C)(CCC(C)C)C(=O)[O-].[Zn+2] (stereo not given)	inactive	–
C=C(C)C(=O)OC1CC(C)CC(C)(C)C1 (stereo not given)	inactive	–
CCCCCCCCC(=O)OCC	inactive	–
C=CCCCCCCCCCCC	–	-5.87% [at 8.39 µM] (inactive)
c1ccc(CNc2ncnc3nc[nH]c23)cc1	inactive	–
CCCOCCOCCOCCO	inactive	–

SMILES	Potency	activity change, negative = cytotoxicity
CN(C)CCCNCCC#N	inactive	–
CC(=O)OC(C)(C)Cc1ccccc1	inactive	–
O=C(COCCOCCOCC(=O)Nc1c(I)cc(I)c(C(=O)O)c1I)Nc1c(I)cc(I)c(C(=O)O)c1I	inactive	–
C=CCOC(=O)c1ccc(C(=O)OCC=C)c(C(=O)OCC=C)c1	inactive	–
NC(=O)NNC(N)=O	inactive	–
CCCCCC1Nc2cc(C(F)(F)F)c(S(N)(=O)=O)cc2S(=O)(=O)N1 (stereo not given)	inactive	–
Cc1ccccc1C(=O)N1CC/C(=N\OS(=O)(=O)O)c2ccc(Cl)cc21	inactive	–
CC(=O)c1ccc2c(c1)CCCC2	inactive	–
C=CCOc1c(Br)cc(Br)cc1Br	inactive	–
CC(=O)Nc1ccc(C)cc1	inactive	–
CC1=CC[C@H](CC=O)C1(C)C	inactive	–
Nc1ccc(S(=O)(=O)NC(=O)c2ccccc2)cc1	inactive	–
CC(=O)OCCCc1ccccc1	inactive	–
CCOC(=O)C(=O)c1csc(NC=O)n1	inactive	–
O=C(O)c1ccccc1C(=O)OCc1ccccc1	inactive	–
N#CCCOCCOCCC#N	inactive	–
CC(C)C(=O)Nc1cccc(C(F)(F)F)c1	inactive	–
CCCCCN(CCCOC)C(=O)C(CCC(=O)O)NC(=O)c1ccc(Cl)c(Cl)c1 (stereo not given)	inactive	–
Cc1nc([N+](=O)[O-])cn1-c1ccc([N+](=O)[O-])cc1	inactive	–
O=[Si]=O	inactive	–
